Assay results published in PubChem BioAssay.
Active and inactive are the calls of the source.

What was measured:
Albumin (Bos taurus) = Albumin (Bos taurus) (UniProt P02769); test: compounds binding labelled BSA control protein – biochemical, small-molecule microarray, Alexa647 label, 635/667 nm fluorescence, artefact control for SMM control protein annotation, profiling panel (AID 1118); details: BSA-A647 binding, fluorescence 635 nm, higher = more signal;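 note: score merges 667 nm emission intensity and signal-to-noise per printed compound spot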
Sequence of Albumin (Bos taurus) (P02769 whole entry, looked up): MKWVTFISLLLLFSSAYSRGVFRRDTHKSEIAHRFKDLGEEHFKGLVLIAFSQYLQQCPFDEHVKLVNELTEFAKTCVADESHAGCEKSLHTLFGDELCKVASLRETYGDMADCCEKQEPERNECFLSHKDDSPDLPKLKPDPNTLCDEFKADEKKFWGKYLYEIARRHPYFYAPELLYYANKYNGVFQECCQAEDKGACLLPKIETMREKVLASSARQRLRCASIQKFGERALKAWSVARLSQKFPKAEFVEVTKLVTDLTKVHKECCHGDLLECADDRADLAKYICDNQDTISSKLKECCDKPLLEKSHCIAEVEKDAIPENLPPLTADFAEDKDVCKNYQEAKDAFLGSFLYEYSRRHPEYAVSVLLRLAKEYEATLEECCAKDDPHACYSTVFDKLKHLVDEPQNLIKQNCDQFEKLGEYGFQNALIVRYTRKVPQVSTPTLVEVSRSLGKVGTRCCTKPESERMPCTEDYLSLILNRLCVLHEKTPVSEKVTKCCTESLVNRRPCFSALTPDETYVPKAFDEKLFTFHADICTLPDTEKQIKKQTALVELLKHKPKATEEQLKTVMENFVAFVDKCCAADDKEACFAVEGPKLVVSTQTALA

[1] = probe aXIP binding to arrayed compounds – biochemical, NeuroSMM set, 635/667 nm fluorescence, primary screen (AID 1119); details: small-molecule microarray, higher = more signal, called active from +8 up or from −8 down;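 note: probe is the protein aXip251-270 applied at 1 µg/mL to compound-printed slides; binding of probe to printed compounds measured as 667 nm fluorescence plus signal to noise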
[2] = probe aNOTCH3 binding on compound microarray – biochemical, small-molecule microarray, 635/667 nm fluorescence, primary screen (AID 1120); details: higher = more signal;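 note: probe is a biotin-tagged antibody raised against NOTCH3 rather than NOTCH3 protein; score merges spot fluorescence near 667 nm with spot signal to noise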
[3] = probe aNOTCH2 binding on compound microarray – biochemical, small-molecule microarray, 635/667 nm fluorescence, primary screen (AID 1121); details: higher = more signal;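 note: score merges feature fluorescence read at 667 nm with its signal to noise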
[4] = molecular target: Carbonic anhydrase 2 (Homo sapiens) (UniProt P00918); test: compounds binding carbonic anhydrase 2 – biochemical, small-molecule microarray, Alexa647-labelled CAII, profiling panel (AID 1122); details: CAII-A647 binding fluorescence, higher = more signal
[5] = COS7 lysate on small-molecule microarray, probe aHis, 635 nm (AID 1123); details: COS7 cell lysate, fluorescence, higher = more signal;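 note: z-score combines 667nm fluorescence intensity with signal-to-noise per printed compound spot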
[6] = probe aLAP1 signal on lysate-treated microarray – cell lysate, small-molecule microarray, COS7 lysate, primary screen (AID 1124); details: probe aLAP1, fluorescence, higher = more signal;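 note: lysate comes from COS7 cells expressing LAP1 and is applied at 0.3 µg/mL; score merges spot fluorescence near 667 nm with signal-to-noise over triplicate slides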
Sam68 (KHDRBS1) = test: compounds binding KHDRBS1 protein – biochemical, small-molecule microarray, 635 nm fluorescence, primary screen (AID 1125); details: higher = more signal;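 note: score merges 667 nm channel intensity with signal to noise over triplicate slides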
[7] = tested on: Chordin-like protein 2 (CHRDL2); test: compounds binding chordin-like 2 – biochemical, small-molecule microarray, 635 nm fluorescence, primary screen (AID 1126); details: fluorescence 635 nm, higher = more signal;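 note: printed compound slides probed with Chrdl2 protein at 4 µg/mL for 1 h at 4 C; score merges 667 nm emission intensity with signal to noise over three replicate slides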
[8] = molecular target: Concanavalin-A (Canavalia ensiformis) (UniProt P02866); test: compounds binding concanavalin A lectin – biochemical, small-molecule microarray, Alexa647 label, 635 nm, artefact control for SMM control protein annotation, primary screen (AID 1127); details: ConA-A647 binding fluorescence, higher = more signal;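 note: z combines 667 nm emission intensity with signal-to-noise across three replicate slides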
Sequence of Concanavalin-A (Canavalia ensiformis) (P02866 whole entry, looked up): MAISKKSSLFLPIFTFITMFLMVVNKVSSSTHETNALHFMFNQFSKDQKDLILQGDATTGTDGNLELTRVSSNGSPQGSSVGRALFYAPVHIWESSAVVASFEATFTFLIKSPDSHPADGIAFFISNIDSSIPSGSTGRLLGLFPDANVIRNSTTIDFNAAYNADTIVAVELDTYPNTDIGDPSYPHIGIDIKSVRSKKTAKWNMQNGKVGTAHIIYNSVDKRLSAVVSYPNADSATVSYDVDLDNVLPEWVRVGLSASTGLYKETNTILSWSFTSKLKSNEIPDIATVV

[9] = compounds binding Alexa647 anti-His antibody – biochemical, small-molecule microarray, 635 nm fluorescence, artefact control for SMM control protein annotation, primary screen (AID 1128); details: higher = more signal;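 note: score merges feature fluorescence with signal-to-noise for each printed compound spot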
[10] = tested on: Human papillomavirus type 1a E7 protein (residues 1-88); test: HPV1a E7 small-molecule binders, primary screen, biochemical, small-molecule microarray, residues 1-88, 635 nm (AID 1129); details: small-molecule microarray binding, fluorescence 635 nm; higher = more signal
[11] = molecular target: Focal adhesion kinase 1 (Homo sapiens) (UniProt Q05397); test: PTK2 protein binding on printed compound slides – biochemical, small-molecule microarray, 635/667 nm fluorescence, BSA, DTT, primary screen (AID 1130); details: 635 nm fluorescence, higher = more signal;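 note: composite of spot emission at 667 nm and signal to noise over triplicate slides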
Sequence of Focal adhesion kinase 1 (Homo sapiens) (Q05397 whole entry, looked up): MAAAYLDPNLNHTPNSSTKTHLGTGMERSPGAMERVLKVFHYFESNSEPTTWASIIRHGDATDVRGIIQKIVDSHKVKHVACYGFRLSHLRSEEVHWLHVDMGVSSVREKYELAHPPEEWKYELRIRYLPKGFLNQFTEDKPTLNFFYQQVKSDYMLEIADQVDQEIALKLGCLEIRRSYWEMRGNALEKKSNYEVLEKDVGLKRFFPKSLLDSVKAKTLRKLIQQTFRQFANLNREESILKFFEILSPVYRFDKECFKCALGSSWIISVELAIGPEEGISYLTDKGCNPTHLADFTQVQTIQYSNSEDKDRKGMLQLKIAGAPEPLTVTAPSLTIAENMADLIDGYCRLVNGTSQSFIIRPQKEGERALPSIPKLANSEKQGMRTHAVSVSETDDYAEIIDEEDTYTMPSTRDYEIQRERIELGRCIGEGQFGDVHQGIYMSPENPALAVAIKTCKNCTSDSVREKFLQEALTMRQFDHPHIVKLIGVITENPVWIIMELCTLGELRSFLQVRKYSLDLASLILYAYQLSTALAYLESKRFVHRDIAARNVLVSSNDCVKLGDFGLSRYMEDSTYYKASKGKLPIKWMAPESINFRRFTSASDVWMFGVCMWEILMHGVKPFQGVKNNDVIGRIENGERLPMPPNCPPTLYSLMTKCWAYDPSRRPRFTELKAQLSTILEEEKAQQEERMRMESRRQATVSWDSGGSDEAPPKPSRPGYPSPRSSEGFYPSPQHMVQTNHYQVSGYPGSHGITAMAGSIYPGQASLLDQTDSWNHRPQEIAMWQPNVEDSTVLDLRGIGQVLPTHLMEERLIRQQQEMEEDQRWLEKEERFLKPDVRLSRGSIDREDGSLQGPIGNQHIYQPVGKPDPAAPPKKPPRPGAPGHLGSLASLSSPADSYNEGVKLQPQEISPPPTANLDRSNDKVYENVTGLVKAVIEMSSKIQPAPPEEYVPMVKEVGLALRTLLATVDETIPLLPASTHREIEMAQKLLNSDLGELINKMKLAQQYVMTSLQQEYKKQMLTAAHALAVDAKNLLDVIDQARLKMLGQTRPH

[12] = tested on: Fibrinogen (Alexa647-labelled); test: Alexa647-fibrinogen binding to printed small molecules – biochemical, small-molecule microarray, 635/667 nm fluorescence, artefact control for SMM control-protein annotation, profiling panel (AID 1131); details: fibrinogen-A647 binding fluorescence, higher = more signal;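 note: z-score merges 667 nm fluorescence with per-spot signal-to-noise over triplicate slides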
[13] = molecular target: Follistatin (Homo sapiens) (UniProt P19883); test: FST protein binding to printed compounds – biochemical, small-molecule microarray, 635/667 nm fluorescence, primary screen (AID 1132); details: 635 nm fluorescence, higher = more signal
Sequence of Follistatin (Homo sapiens) (P19883 whole entry, looked up): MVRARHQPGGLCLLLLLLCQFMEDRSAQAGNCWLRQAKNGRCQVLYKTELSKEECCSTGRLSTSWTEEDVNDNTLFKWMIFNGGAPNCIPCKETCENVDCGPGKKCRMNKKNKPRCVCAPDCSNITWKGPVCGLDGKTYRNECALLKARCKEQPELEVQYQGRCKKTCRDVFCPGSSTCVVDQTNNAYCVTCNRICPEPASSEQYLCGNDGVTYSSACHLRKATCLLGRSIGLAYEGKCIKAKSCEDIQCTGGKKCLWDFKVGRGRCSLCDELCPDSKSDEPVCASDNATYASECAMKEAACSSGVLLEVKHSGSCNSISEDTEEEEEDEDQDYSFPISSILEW

[14] = molecular target: Fibroblast growth factor 2 (Homo sapiens) (UniProt P09038); test: basic fibroblast growth factor binding to printed compounds – biochemical, small-molecule microarray, 635/667 nm fluorescence, primary screen (AID 1133); details: FGF2, fluorescence 635/667, higher = more signal
Sequence of Fibroblast growth factor 2 (Homo sapiens) (P09038 whole entry, looked up): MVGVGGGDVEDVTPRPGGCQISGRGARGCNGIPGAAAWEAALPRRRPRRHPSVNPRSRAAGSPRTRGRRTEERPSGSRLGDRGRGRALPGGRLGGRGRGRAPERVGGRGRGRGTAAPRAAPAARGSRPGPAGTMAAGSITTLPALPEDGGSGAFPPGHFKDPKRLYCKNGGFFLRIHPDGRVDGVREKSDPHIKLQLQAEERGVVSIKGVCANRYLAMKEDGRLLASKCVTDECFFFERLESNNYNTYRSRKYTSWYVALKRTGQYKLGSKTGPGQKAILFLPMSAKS

[15] = JC-1 mitochondrial potential readout, lung cancer cells – cell-based, A549, JC-1 fluorescence, basal, 24 h, 100 nL, profiling panel (AID 1138); details: higher = more signal;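 note: A549 lung adenocarcinoma cells under basal conditions with no added stimulus; test concentration not given here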
Lefty1 = Lefty1 protein binding to printed compounds – biochemical, small-molecule microarray, 635/667 nm fluorescence, primary screen (AID 1139); details: fluorescence 635/667, higher = more signal
[16] = tested on: wheat germ agglutinin (Triticum aestivum), Alexa647-labelled; test: Alexa647-WGA lectin binding to printed small molecules – biochemical, small-molecule microarray, 635/667 nm fluorescence, artefact control for SMM control-protein annotation, profiling panel (AID 1140); details: WGA-A647 binding, 635 nm fluorescence, higher = more signal;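 note: score merges 667 nm feature emission with signal to noise over triplicate slides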
[17] = molecular target: Luciferin 4-monooxygenase (Photinus pyralis) (UniProt P08659); test: inhibition of purified Photinus pyralis luciferase – biochemical, luminescence, purified enzyme, 2006 set, primary screen (AID 1141); details: purified firefly luciferase, SteadyGlo luminescence, 30 min; higher = more signal, called active from +8 up or from −8 down;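 note: cell-free assay with purified firefly luciferase at 100 ng per well in PBS; test concentration not given here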
Sequence of Luciferin 4-monooxygenase (Photinus pyralis) (P08659 whole entry, looked up): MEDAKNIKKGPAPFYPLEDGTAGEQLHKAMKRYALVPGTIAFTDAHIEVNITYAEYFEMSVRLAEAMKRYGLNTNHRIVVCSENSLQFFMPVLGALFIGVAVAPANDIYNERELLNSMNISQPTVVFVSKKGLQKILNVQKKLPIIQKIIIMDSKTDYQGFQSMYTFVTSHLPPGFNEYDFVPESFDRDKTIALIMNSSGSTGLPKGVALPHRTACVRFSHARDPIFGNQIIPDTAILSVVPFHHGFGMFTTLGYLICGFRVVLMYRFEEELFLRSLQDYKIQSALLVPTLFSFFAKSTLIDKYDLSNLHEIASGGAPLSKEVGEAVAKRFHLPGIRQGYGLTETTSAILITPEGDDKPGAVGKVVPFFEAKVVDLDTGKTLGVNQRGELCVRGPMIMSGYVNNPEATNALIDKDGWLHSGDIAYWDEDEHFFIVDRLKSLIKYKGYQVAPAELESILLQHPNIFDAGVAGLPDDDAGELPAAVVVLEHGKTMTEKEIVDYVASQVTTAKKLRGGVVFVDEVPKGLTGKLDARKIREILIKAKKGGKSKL

Row | SMILES | composite z-score (Albumin (Bos taurus)) | composite Z-score [1] | composite z-score [2] | composite z-score [3] | composite z-score [4] | composite z-score [5] | composite z-score [6] | composite z-score (Sam68 (KHDRBS1)) | composite z-score [7] | composite z-score [8] | composite z-score [9] | composite z-score [10] | composite z-score [11] | composite z-score [12] | composite z-score [13] | composite z-score [14] | z-score [15] | composite z-score (Lefty1) | composite z-score [16] | z-score [17]
1 | O=C1O[C@@H](c2ccccc2)[C@@H](c2ccccc2)N2[C@@H](c3ccccc3OCCO)[C@]3(C(=O)Nc4ccc(C#CC5(O)CCCCCC5)cc43)[C@@H](C(=O)N3CCCCCCC3)[C@H]12 | -0.411 | 9.73 (active) | 2.33 | 1.21 | 1.06 | 5.19 | 1.41 | 1.33 | 1.69 | 0.93 | 2.72 | 1.27 | 4.12 | 0.89 | 1.58 | 0.718 | -1.1 | 1.99 | 1.67 | -0.37 (inactive)
2 | CC1C2C(CCCO)=CC(C3C(=O)N(C(N)=O)C(=O)C23)N1Cc1cccc(OC(F)(F)F)c1 (stereo not given) | 1 | 0.649 (inactive) | -0.068 | -0.114 | 0.699 | 1.22 | 0.147 | 1.33 | 0.0627 | -0.0715 | 0.632 | 1.11 | 0.314 | 0.646 | 0.0794 | 0.438 | -0.341 | 0.216 | 0.576 | -0.0224 (inactive)
3 | O=C(NC1CC1)[C@@H]1c2ccccc2C(=O)N(C2CCCCC2)[C@H]1c1ccc(CO)cc1 | -0.0383 | 0.635 (inactive) | -0.214 | -0.136 | 0.554 | 2.64 | 1.99 | 0.454 | -0.696 | 0.332 | 1.86 | 1.15 | 0.498 | -0.518 | 0.27 | -0.027 | 0.116 | -0.413 | 0.063 | 0.0436 (inactive)
4 | C=CCC(OC(C)=O)[C@@H]1[C@@H](N(Cc2ccc(-c3ccccc3)cc2)C(=O)Cc2ccc(OC)cc2)c2cc(OCCCO)ccc2N1C(=O)Cc1ccc(OC)cc1 (stereo not given in full) | -0.0621 | 0.445 (inactive) | 0.464 | 0.146 | 0.306 | 0.248 | 0.302 | 0.0538 | 0.235 | -0.0563 | 0.271 | 0.0716 | 1.78 | 0.513 | 0.7 | 0.0471 | 0.462 | 0.161 | 0.365 | 0.355 (inactive)
5 | COC(=O)c1ccc(OC)c(/C=C\CC(OC(=O)c2ccncc2)c2ccccc2)c1 (stereo not given) | -0.311 | 0.63 (inactive) | -0.0077 | -0.168 | 0.387 | 0.0584 | -0.304 | -0.0077 | 1.37 | 0.535 | 0.429 | -0.0099 | -0.111 | -0.237 | 1.1 | 1.22 | 1.64 | 0.904 | 0.947 | -1.89 (inactive)
6 | CCCCC(=C=CC[C@@H](O)c1ccccc1OCCO)C[C@@H](O)c1ccccn1 | 0.043 | 0.504 (inactive) | -0.0077 | -0.197 | 0.678 | 0.522 | 0.137 | 0.81 | 0.179 | 0.287 | -0.242 | 0.451 | 0.36 | 0.296 | 0.638 | 0.356 | 0.969 | 0.699 | -0.306 | -0.96 (inactive)
7 | C[N+](C)(C)CCCC[C@@H]1NC(=O)[C@H]2C[C@@H](C(=O)O)[C@@H](c3ccc(O)cc3)N2C1=O | -0.804 | -0.55 (inactive) | -0.165 | -0.104 | 0.704 | 1.4 | 0.606 | 0.744 | 0.616 | 0.905 | 1.04 | 0.123 | -0.216 | -0.223 | 0.864 | 0.948 | 1.49 | 0.155 | -0.185 | -1.93 (inactive)
8 | COCCOC(=O)N1C(=O)[C@@]2(c3cc(C#CCNC(N)=O)ccc31)[C@H](C(=O)N1CCN(c3ncccn3)CC1)[C@H]1C(=O)O[C@H](c3ccccc3)[C@H](c3ccccc3)N1[C@@H]2c1ccc(O)cc1 | 0.526 | -0.453 (inactive) | -0.457 | -0.292 | 0.371 | -0.864 | 0.555 | -0.396 | -0.956 | -0.785 | -0.031 | -0.937 | -0.305 | -1 | -0.974 | -0.623 | 0.284 | -1.19 | 0.0548 | 0.0121 (inactive)
9 | CC(C)Cc1ccc(CN2CC[C@@H](NC(=O)c3ccccc3)C2)cc1 | 0.767 | 0.196 (inactive) | -0.129 | -0.109 | -0.0412 | -0.0414 | -0.0172 | -0.252 | 0.345 | -0.52 | 0.44 | -1.55 | -0.144 | 0.411 | -0.0213 | -0.382 | 1.81 | 0.247 | 0.0191 | 0.525 (inactive)
10 | CN1C2C=C(c3ccc(CO)cc3)C(C3C(=O)N(C(N)=O)C(=O)C32)C1C1CC1 (stereo not given) | -0.43 | -0.378 (inactive) | -0.206 | -0.146 | -0.117 | 0.151 | -0.262 | 0.267 | -0.0733 | 0.688 | 0.573 | -0.241 | -0.215 | 0.586 | -0.189 | -0.379 | -0.572 | -0.72 | 0.239 | -0.0168 (inactive)
11 | O=C1OC[C@@H](c2ccccc2)n2cc(/C=C/c3ccccc3)cc21 | -0.456 | 0.597 (inactive) | -0.189 | -0.149 | 0.43 | 0.163 | -0.475 | -1.14 | -0.701 | 0.51 | 0.353 | -0.58 | -0.102 | 0.5 | -0.324 | -0.574 | -0.512 | -0.0599 | -0.328 | 0.287 (inactive)
